From the supplement of paper PMC6992640
± gives the standard deviation of the averaged measurements.

Tests used:
Experiment in all cases: cell viability (% of vehicle); higher = less cytotoxic
HCI01 [1] = cells of a triple-negative basal-like breast cancer xenograft; conditions: 10 µM; 72 h
HCI03 = cells of an ER-positive luminal breast cancer xenograft; conditions: 10 µM; 72 h
HCI09 = cells of a triple-negative luminal androgen receptor type breast cancer xenograft; conditions: 10 µM; 72 h
HCI11 = cells of an ER-positive luminal breast cancer xenograft; conditions: 10 µM; 72 h
HCI13 = cells of an ER-positive luminal breast cancer xenograft; conditions: 10 µM; 72 h
HCI16 = cells of a triple-negative basal-like breast cancer xenograft; conditions: 10 µM; 72 h
UCD52 [2] = cells of a triple-negative basal-like breast cancer xenograft; conditions: 10 µM; 72 h
WHIM2 [3] = cells of a triple-negative basal-like breast cancer xenograft; conditions: 10 µM; 72 h
HCI01 [4] = conditions: 1 µM; 72 h
UCD52 [5] = conditions: 1 µM; 72 h
WHIM2 [6] = conditions: 1 µM; 72 h
WHIM30 [7] = cells of a triple-negative basal-like breast cancer xenograft; conditions: 1 µM; 72 h
WHIM30 [8] = conditions: 10 µM; 72 h

| SMILES | cell viability (HCI01 [1]) | cell viability (HCI03) | cell viability (HCI09) | cell viability (HCI11) | cell viability (HCI13) | cell viability (HCI16) | cell viability (UCD52 [2]) | cell viability (WHIM2 [3]) | cell viability (HCI01 [4]) | cell viability (UCD52 [5]) | cell viability (WHIM2 [6]) | cell viability (WHIM30 [7]) | cell viability (WHIM30 [8]) |
| --- | --- | --- | --- | --- | --- | --- | --- | --- | --- | --- | --- | --- | --- |
| COc1ccc2cc(CCC(C)=O)ccc2c1 [Nabumetone] | 170 ± 32 | 172 | 200 ± 62 | 141 | 199 ± 10 | 136 | 151 ± 25 | 117 ± 11 |  |  |  |  |  |
| CC[C@@]1(O)C(=O)OCc2c1cc1n(c2=O)Cc2cc3c(CN(C)C)c(O)ccc3nc2-1.Cl [Topotecan HCl] | 38 ± 13 |  | 35.2 ± 10 | 51.9 | 54.7 ± 1.9 | 69.1 | 42 ± 7.3 | 43.7 ± 2.5 | 65.4 | 93.4 | 49.6 | 41.7 | 82.1 ± 9.8 |
| CC(C)CC(NC(=O)C(CCc1ccccc1)NC(=O)CN1CCOCC1)C(=O)NC(Cc1ccccc1)C(=O)NC(CC(C)C)C(=O)C1(C)CO1 (stereo not given) [Carfilzomib (PR-171)] | 32.3 ± 3.5 |  | 25.7 ± 4.7 | 55.9 | 32.9 ± 4.7 | 38.9 | 64.4 ± 11 | 26.4 ± 11 | 29.2 | 16.6 | 43.9 | 22.9 | 68.8 ± 2.6 |
| NS(=O)(=O)c1cc2c(cc1Cl)NC(C(Cl)Cl)NS2(=O)=O (stereo not given) [Trichlormethiazide] | 104 ± 57 | 164 | 98.053 ± 0.0031 | 89.9 | 129.2 ± 0.42 | 186 | 142 ± 9.3 | 141 ± 8.7 |  |  |  |  |  |
| O=C(Nc1ccccc1)c1ccccc1O [Salicylanilide] | 165 ± 40 | 133 | 143 ± 34 | 111 | 98.3 ± 6.3 | 153 | 123 ± 4.3 | 160 ± 20 |  |  |  |  |  |
| OCCN1CC(O)C(O)C(O)C1CO (stereo not given) [Miglitol] | 68.9 ± 43 | 136 | 99.2 ± 8.7 | 92.4 | 113 ± 0.17 | 116 | 86.2 ± 7.9 | 95.7 ± 50 |  |  |  |  |  |
| CCCNC(C)C(=O)Nc1ccccc1C (stereo not given) [Prilocaine] | 77.2 ± 50 | 145 | 102 ± 1.6 | 92 | 119.7 ± 0.81 | 108 | 79.7 ± 1.1 | 98.7 ± 19 |  |  |  |  |  |
| CC(O)C(=O)O.CC(O)C(=O)O.CN1CCN(c2ccc3c(c2)NC(=C2C(=O)N=c4cccc(F)c4=C2N)N3)CC1 [Dovitinib Dilactic acid] | 43.1 ± 5.7 |  | 19.9 ± 0.23 | 66 | 79 ± 2.3 | 44.4 | 21.9 ± 2.9 | 52.2 ± 12 | 103 | 89.6 | 96.9 | 77.8 |  |
| COc1ccc(Cl)cc1C(=O)NCCc1ccc(S(=O)(=O)NC(=O)NC2CCCCC2)cc1 [Glibenclamide] | 103 ± 13 | 151 | 93.7 ± 16 | 93.2 | 108.2 ± 0.86 | 110 | 119 ± 3.5 | 134.7 ± 0.95 |  |  |  |  |  |
| CN1CCN(CCCN2c3ccccc3Sc3ccc(Cl)cc32)CC1 [Prochlorperazine] | 113 ± 3 | 118 | 98.8 ± 8.7 | 91.1 | 128 ± 17 | 92.1 | 63.7 ± 7.7 | 74.7 ± 5 |  |  |  |  |  |
| O=c1cc[nH]c(=O)[nH]1 [Uracil] | 120 ± 20 | 139 | 116 ± 28 | 98.8 | 64.47 ± 0.33 | 116 | 101 ± 7 | 135 ± 11 |  |  |  |  |  |
| CC(C)NCC(O)COc1ccc(COCCOC(C)C)cc1.O=C(O)C=CC(=O)O (stereo not given) [Bisoprolol fumarate] | 129.4 ± 0.93 | 129 | 102 ± 30 | 113 | 93.1 ± 1.1 | 96.1 | 86.1 ± 8.9 | 93.9 ± 16 |  |  |  |  | 120 ± 2.5 |
| O=c1sn(-c2cccc3ccccc23)c(=O)n1Cc1ccccc1 [Tideglusib] | 119 ± 20 | 114 | 98.2 ± 11 | 96.3 | 95.7 ± 14 | 94.7 | 78.4 ± 1.8 | 86.22 ± 0.6 |  |  |  |  | 131 ± 9.7 |
| CCCCC1=NC2(CCCC2)C(=O)N1Cc1ccc(-c2ccccc2-c2nn[nH]n2)cc1 [Irbesartan] | 86.3 ± 2 | 105 | 94.6 ± 3.9 | 91.8 | 114 ± 2.4 | 107 | 103 ± 5.5 | 105 ± 4.9 |  |  |  |  | 82.7 ± 24 |
| N[C@@H](Cc1cc(I)c(Oc2cc(I)c(O)c(I)c2)c(I)c1)C(=O)O [L-Thyroxine] | 66.5 ± 44 | 151 | 114 ± 14 | 93.3 | 150 ± 56 | 136 | 85 ± 2.5 | 93.6 ± 27 |  |  |  |  | 177 ± 6.2 |
| CCC1(c2ccccc2)C(=O)NCNC1=O [Primidone] | 78.1 ± 54 | 162 | 105 ± 2.9 | 90.6 | 134.7 ± 0.7 | 121 | 85.1 ± 8.9 | 100 ± 33 |  |  |  |  |  |
| CCCc1cc(C(N)=S)ccn1 [Protionamide] | 90.1 ± 32 | 117 | 97.5 ± 3 | 89.2 | 117 ± 10 | 112 | 100.1 ± 0.95 | 84 ± 27 |  |  |  |  | 112 ± 7.7 |
| CC(=O)SCC(Cc1ccccc1)C(=O)NCC(=O)OCc1ccccc1 (stereo not given) [Racecadotril] | 106 ± 19 | 111 | 92.8 ± 9.8 | 93.3 | 114 ± 8.9 | 104 | 65.6 ± 16 | 92.8 ± 1.4 |  |  |  |  | 79.3 ± 9 |
| NCCCCC(NC(CCc1ccccc1)C(=O)O)C(=O)N1CCCC1C(=O)O.O.O (stereo not given) [Lisinopril dihydrate] | 98.2 ± 20 | 137 | 106 ± 19 | 113 | 113 ± 3.5 | 130 | 105 ± 0.53 | 94 ± 22 |  |  |  |  | 150 ± 8.1 |
| Cc1nc(=O)c2cc(CN(C)c3ccc(C(=O)NC(CCC(=O)O)C(=O)O)s3)ccc2[nH]1 (stereo not given) [Raltitrexed] | 93.9 ± 5.5 | 122 | 104 ± 27 | 86.9 | 95.59 ± 0.3 | 99 | 106 ± 4 | 116 ± 2 |  |  |  |  |  |
| O=C(NC(CO)C(O)c1ccc([N+](=O)[O-])cc1)C(Cl)Cl (stereo not given) [Chloramphenicol] | 109 ± 15 | 128 | 102 ± 12 | 86.1 | 81.3 ± 6.8 | 90.9 | 92.9 ± 3.5 | 106 ± 27 |  |  |  |  | 100 ± 18 |
| CC(C)(Oc1ccc(CCNC(=O)c2ccc(Cl)cc2)cc1)C(=O)O [Bezafibrate] | 108.4 ± 0.24 | 101 | 95.5 ± 17 | 104 | 97.3 ± 2.6 | 123 | 101 ± 8.8 | 112 ± 14 |  |  |  |  | 113 ± 6.7 |
| CCCNC1CCc2nc(N)sc2C1.Cl.Cl.O (stereo not given) [Pramipexole 2HCl Monohydrate] | 126 ± 3.4 | 131 | 107.2 ± 0.44 | 110 | 97.4 ± 1.9 | 138 | 103 ± 16 | 94.3 ± 11 |  |  |  |  | 103 ± 4.9 |
| O=C(O)C=CC(=O)O.OCCOCCN1CCN(C2=Nc3ccccc3Sc3ccccc32)CC1.OCCOCCN1CCN(C2=Nc3ccccc3Sc3ccccc32)CC1 [Quetiapine Fumarate] | 186 ± 14 | 91.6 | 81.6 ± 5.6 | 123 | 83 ± 0.84 | 163 | 78.8 ± 2 | 128 ± 7 |  |  |  |  | 154 ± 6.5 |
| Nc1nc(F)nc2c1ncn2C1OC(COP(=O)(O)O)C(O)C1O (stereo not given) [Fludarabine Phosphate (Fludara)] | 101 ± 16 | 134 | 98.1 ± 17 | 124 | 98.8 ± 10 | 106 | 98.2 ± 4.5 | 127 ± 32 |  |  |  |  | 115 ± 13 |
| OCC(O)C(O)C(O)C(O)CO (stereo not given) [Sorbitol] | 89.2 ± 28 | 132 | 92.6 ± 8.6 | 84 | 102 ± 3.2 | 111 | 87.63 ± 0.58 | 86.6 ± 8.6 |  |  |  |  | 83.33 ± 0.53 |
| NS(=O)(=O)c1cc(C(=O)O)c(NCc2ccco2)cc1Cl [Furosemide] | 108 ± 7.4 | 126 | 98.4 ± 8.6 | 105 | 89.1 ± 17 | 94.5 | 83.56 ± 0.16 | 98.3 ± 1.4 |  |  |  |  | 78.9 ± 6.2 |
| Clc1ccc(C(Cn2ccnc2)OCc2csc3c(Cl)cccc23)c(Cl)c1.O=[N+]([O-])O (stereo not given) [Sertaconazole nitrate] | 113 ± 34 | 85.1 | 53.6 ± 39 | 103 | 44.6 ± 5.4 | 103 | 107 ± 58 | 150 ± 36 |  |  |  |  | 123 ± 12 |
